Results on nine compounds are retold here after PubChem BioAssay (NCI).

Some test systems named below: HT29 colon; SNB-19 CNS; U251 CNS; PC-3 prostate; SK-MEL-5 melanoma; UACC-62 melanoma; LOX IMVI melanoma; SK-MEL-2 melanoma; SN12C renal; UO-31 renal; TK-10 renal; ACHN renal; A498 renal; MOLT-4 leukemia; SK-MEL-28 melanoma; EKVX NSCLC; CAKI-1 renal; CCRF-CEM leukemia; SR leukemia; SNB-75 CNS.
Holding throughout (experiment): NCI-60 one-dose screen, 48 h (100 = growth as untreated, 0 = no growth, -100 = all killed)
Holding throughout (details): 10 µM unless noted

Structures are written as SMILES. About 83,000 compounds went through this panel and 20% of them were active in at least one assay; those are over-represented in the sample as a whole.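 A percent growth of 40 corresponds to 60% growth inhibition; 0 means no net growth; -100 means all cells died. Active threshold: below 10.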 Values without a mark were called inactive. The source made the active and inactive calls.

For `CCCCCCCCCCCCCCCCCc1nccn1CCO`, the growth in the experiment with HT29 colon is 13.6%; in the experiment with SNB-19 CNS, 66.9%; in the experiment with U251 CNS, 33.7%; with PC-3 prostate it was 55.9%; with SK-MEL-5 melanoma, 70.4%; with UACC-62 melanoma, 92.4%. Moreover, the growth in the experiment on LOX IMVI melanoma is -44.4% (active); in the experiment on SK-MEL-2 melanoma it was 82.2%; in the experiment on SN12C renal, 52.2%; in the experiment with UO-31 renal, 47.5%; in the experiment with TK-10 renal, 112%; with ACHN renal it was 63.7%. The results for the growth in the experiment with A498 renal and in the experiment with MOLT-4 leukemia were 72.5% and 65.6%, respectively.

As for `COc1cc(C2C=C(c3ccc(C)cc3)Nc3nc(SC)[nH]c(=O)c32)ccc1Oc1ccnc2cc(Cl)ccc12` (stereo unspecified), the growth with HT29 colon was 65.3%; in the experiment on SNB-19 CNS, 71.7%; in the experiment on U251 CNS it was 80.1%; in the experiment on PC-3 prostate, 60.2%; in the experiment on SK-MEL-5 melanoma, 63.1%; with UACC-62 melanoma, 61.5%. Besides, the growth with LOX IMVI melanoma is 79.9%; in the experiment with SK-MEL-28 melanoma, 97%; in the experiment with SK-MEL-2 melanoma, 78.9%; with EKVX NSCLC, 77%; in the experiment with SN12C renal, 67%; in the experiment with UO-31 renal, 57.8%. For the same compound, the growth in the experiment with TK-10 renal was 78.2%; with ACHN renal, 55.6%; in the experiment with CAKI-1 renal it was 67.8%; in the experiment on A498 renal it was 71.7%; in the experiment with CCRF-CEM leukemia, 67.5%; in the experiment on MOLT-4 leukemia, 63.9%. In addition, the growth with SR leukemia is 75.8%.

Regarding `Cn1cc(-c2csc(-c3c[nH]c4ncccc34)n2)c2cc(F)cnc21`, the growth was 66.2% in the experiment on SNB-75 CNS; 89% in the experiment with SNB-19 CNS; 83.3% in the experiment with U251 CNS; 69.1% in the experiment with PC-3 prostate; 61.4% in the experiment with SK-MEL-5 melanoma; 64.7% with UACC-62 melanoma. Also, the growth was 64.3% in the experiment on LOX IMVI melanoma; 96.2% in the experiment on SK-MEL-28 melanoma; 89.7% in the experiment on SK-MEL-2 melanoma; 51.9% in the experiment with EKVX NSCLC; 78.1% with SN12C renal; 55.6% in the experiment with UO-31 renal. For the same compound, the growth with TK-10 renal was 54.3%; with ACHN renal, 53.3%; with CAKI-1 renal, 45.1%; in the experiment with A498 renal, 70.4%; in the experiment with CCRF-CEM leukemia it was 66.1%; in the experiment on MOLT-4 leukemia, 80.5%.

With `NC(N)=NN=c1c(=O)c2ccccc2c1=O`, the growth in the experiment with HT29 colon is -49.4% (active); in the experiment on U251 CNS, 72.1%; in the experiment with PC-3 prostate, 78%; in the experiment on UACC-62 melanoma it was 103%; with LOX IMVI melanoma, -44.9% (active); in the experiment on SK-MEL-28 melanoma it was 80%. Also, the growth is 118% with SK-MEL-2 melanoma; 118% with EKVX NSCLC; 16.3% in the experiment with SN12C renal; 64.8% with UO-31 renal; 110% in the experiment with TK-10 renal; 78% in the experiment with ACHN renal. Also, the growth in the experiment with CAKI-1 renal was 104%; in the experiment on A498 renal, 78.1%; in the experiment with CCRF-CEM leukemia, -27.9% (active); in the experiment on MOLT-4 leukemia, -33.1% (active).

As for `COc1ccc(C2=NN(C(=O)c3cc(OC)c(OC)c(OC)c3)C(c3ccc(C#N)cc3)C2)cc1OC` (stereo unspecified), the growth was -8.4% (active) with HT29 colon; 21.5% with U251 CNS; 31.4% in the experiment on PC-3 prostate; 17.7% in the experiment with SK-MEL-5 melanoma; 43.6% in the experiment with UACC-62 melanoma; 33.6% with LOX IMVI melanoma. In addition, the growth in the experiment with SK-MEL-28 melanoma was 65.3%; in the experiment on SK-MEL-2 melanoma, 35.6%; with EKVX NSCLC it was 33.4%; in the experiment on SN12C renal, 53.5%; in the experiment with UO-31 renal it was 18.2%; in the experiment on TK-10 renal it was 31.9%. In addition, the growth in the experiment with ACHN renal was 44.6%; with CAKI-1 renal, 5.45% (active); with CCRF-CEM leukemia, 29.9%; with MOLT-4 leukemia, 49.5%; with SR leukemia, 28.4%.

With `COC(=O)C[C@@H]1CC=CC(=O)/C1=C(O)/C=C/c1ccccc1`, the growth in the experiment on HT29 colon was -65.3% (active); in the experiment on SNB-19 CNS, 2.77% (active); in the experiment on U251 CNS, -67.4% (active); in the experiment with PC-3 prostate, 3.43% (active); in the experiment on SK-MEL-5 melanoma, -97.8% (active); with UACC-62 melanoma, -67.5% (active). Also, the growth with LOX IMVI melanoma is -93.3% (active); in the experiment with SK-MEL-28 melanoma, -35.5% (active); with SK-MEL-2 melanoma it was -22% (active); in the experiment with EKVX NSCLC it was -30.8% (active); with SN12C renal, -41.5% (active); in the experiment with UO-31 renal, -80.8% (active). Also, the growth in the experiment with TK-10 renal was -23.7% (active); in the experiment on ACHN renal it was -83.3% (active); with CAKI-1 renal, -82.9% (active); with CCRF-CEM leukemia, 10.8%; with MOLT-4 leukemia it was 3.09% (active); in the experiment on SR leukemia, 5.6% (active).

`CCS(=O)(=O)OCCCl`: the growth with SNB-75 CNS is 70%; in the experiment on SNB-19 CNS, 94.3%; in the experiment on U251 CNS it was 92.1%; in the experiment with PC-3 prostate it was 97.6%; with SK-MEL-5 melanoma it was 103%; in the experiment on UACC-62 melanoma, 101%. The growth is 98.5% with LOX IMVI melanoma; 120% in the experiment on SK-MEL-28 melanoma; 83.7% in the experiment on SK-MEL-2 melanoma; 105% with EKVX NSCLC; 102% in the experiment on SN12C renal; 68.3% in the experiment with UO-31 renal. Further, the growth was 97.7% with TK-10 renal; 99.3% with ACHN renal; 104% with CAKI-1 renal; 101% with A498 renal; 84.7% in the experiment with CCRF-CEM leukemia; 89.8% in the experiment with MOLT-4 leukemia. In addition, the growth in the experiment with SR leukemia was 137%.

For `CCCn1cnc2c1c(=O)n(CCCCC(C)=O)c(=O)n2C`, the growth in the experiment on HT29 colon was 95.8%; in the experiment on SNB-19 CNS, 120%; in the experiment with U251 CNS it was 95.5%; in the experiment on PC-3 prostate, 99.2%; in the experiment on SK-MEL-5 melanoma it was 104%; in the experiment on UACC-62 melanoma it was 104%. In addition, the growth is 98.2% in the experiment on LOX IMVI melanoma; 114% with SK-MEL-28 melanoma; 108% in the experiment on SK-MEL-2 melanoma; 108% in the experiment on EKVX NSCLC; 124% with SN12C renal; 80.9% in the experiment with UO-31 renal. Besides, the growth is 114% with TK-10 renal; 101% in the experiment with ACHN renal; 103% with CAKI-1 renal; 109% with CCRF-CEM leukemia; 92% in the experiment with MOLT-4 leukemia; 87.5% in the experiment with SR leukemia.

Regarding `CN=C(NC)N/N=C(C)\C=N\NC(=NC)NC`, the growth was 104% with HT29 colon; 99.4% in the experiment on SNB-19 CNS; 98.8% with U251 CNS; 94.8% with PC-3 prostate; 97.5% with UACC-62 melanoma; 109% in the experiment on LOX IMVI melanoma. In addition, the growth was 110% with SK-MEL-28 melanoma; 117% in the experiment on SK-MEL-2 melanoma; 101% with EKVX NSCLC; 96.4% in the experiment on SN12C renal; 83.7% with UO-31 renal; 127% in the experiment with TK-10 renal. In addition, the growth in the experiment with ACHN renal was 101%; in the experiment with CAKI-1 renal it was 89.1%; in the experiment on A498 renal it was 96.3%; in the experiment with CCRF-CEM leukemia it was 106%; in the experiment on MOLT-4 leukemia, 101%.
